Experimental data taken from PubChem BioAssay (NCI).
Compounds without any hit were thinned out: in the full panel of roughly 83,000, 20% have a hit.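 Cells were grown in 96-well plates and exposed to the test compound at a single concentration for 48 hours; results are reported as percent growth, with values below 10 considered active.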 The source made the active and inactive calls.

What follows are compounds tested on MDA-MB-468 breast (assay: NCI-60 one-dose screen, 48 h (100 = growth as untreated, 0 = no growth, -100 = all killed)). Conditions: 10 µM unless noted.

Compound | growth
S=P(NC1CCCCC1)(N1CC1)N1CC1 | 103% (inactive)
COc1ccc(/C=C/c2cc(OC)c(OC)c(OC)c2)cc1NC(=O)/C=C/c1ccc(F)cc1 | 13.3% (inactive)
ClCCN(CCCl)c1ccc(-n2cnc3c(Cl)ncnc32)cc1 | -43.5% (active)
N#C[Se]CCN1C(=O)c2ccccc2C1=O | 20.4% (inactive)
COc1ccc(NC([Se])=NC23CC4CC(CC(C4)C2)C3)cc1 | -15.6% (active)
COc1ccc(/C=C\c2cc(OC)c(OC)c(OC)c2)c(NS(=O)(=O)c2ccc(F)cc2)c1O | 15.9% (inactive)
O=c1[nH]c(=O)[nH]c(=O)[nH]1 | 146% (inactive)
C[C@]12CCc3sc(-c4ccc(Cl)cc4)nc3C1=CC[C@@H]1[C@@H]2CC[C@]2(C)C(=O)CC[C@@H]12 | 55.5% (inactive)
CCC(C)[C@H]1C(=O)O[C@H](C(C)C)C(=O)N(C)[C@@H](C(C)C)C(=O)O[C@H](C(C)C)C(=O)N(C)[C@@H](C(C)C)C(=O)O[C@H](C(C)C)C(=O)N1C (stereo not given in full) | -0.302% (active)
CC1CN1CCCCN1CC1C (stereo not given) | 101% (inactive)
[Cl][Hg][n]1c(-c2ccco2)nc2ccccc21 | 94.4% (inactive)
CN(CCF)/N=N/c1nc[nH]c1C(N)=O | 26.7% (inactive)
COc1cc([N+](=O)[O-])c2ncccc2c1[N+](=O)[O-] | 0.105% (active)
O=[N+]([O-])c1cc([N+](=O)[O-])c(Cl)c(Cl)c1Cl | -57.3% (active)
CCCCCCCCCCCCCC[P+](CCCCCC)(CCCCCC)CCCCCC | -88.3% (active)
